# Results as given in the supplement of paper PMC7156485.
# System: HCC1569
# Assay: cell number relative to DMSO (% of DMSO); higher = more cells (less growth inhibition / toxicity)
# Details: concentration: 10 µM; 24 h
# Procedure, shortened: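 H1.0 nuclear intensity or cell number is stated as percent of the plate control, based on the median of replicates, and HCC1569 values were smoothed for positional effects. These came from HCC1569 and TDF cells treated with compounds at 10 µM for 24 h at 37 °C in triplicate, then fixed in 3.7% formaldehyde and stained with a rabbit anti-H1.0 antibody, an AlexaFluor 647 secondary and DAPI.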
# 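Note: TDF denotes transformed human dermal fibroblasts of mesenchymal origin.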
row,SMILES,cell number
1,CCN(C)C(=O)Oc1cccc(C(C)N(C)C)c1 (stereo unspecified) [Rivastigmine],102
2,"COc1ccc2c(c1O)-c1c(OC)c(OC)cc3c1C(C2)N(C)CC3.Cl (single isomer, unassigned; (+)) [(+)-Isocorydine hydrochloride]",103
3,CN1CC(C(=O)NC2(C)OC3(O)C4CCCN4C(=O)C(Cc4ccccc4)N3C2=O)CC2c3cccc4[nH]cc(c34)CC21.CS(=O)(=O)O (stereo unspecified) [Dihydroergotamine mesylate],98.8
4,COC1CC(CC2CCC(C)C(C(C)C(=O)[O-])O2)OC2(OC(C)(C3CCC(C)(C4OC(C5OC(O)(CO)C(C)CC5C)CC4C)O3)CC2C)C1C.[Na+] (stereo unspecified) [Nigericin],53.3
5,C=C1C(C)C2C(Cc3ccccc3)NC(=O)C23OC(=O)C=CC(O)CCCC(C)CC=CC3C1O (stereo unspecified) [Cytochalasin B],95.1
6,CCN(CC)C(=O)NC1C=C2c3cccc4[nH]cc(c34)CC2N(C)C1 (stereo not drawn) [S-(-)-Lisuride],101
7,C=CCN1CC(C(=O)N(CCCN(C)C)C(=O)NCC)CC2c3cccc4[nH]cc(c34)CC21 (stereo unspecified) [Cabergoline],109
8,CCC(C(N)=O)N1CCCC1=O (stereo unspecified) [Levetiracetam],102
9,Cc1sc2c(c1C)C(c1ccc(Cl)cc1)=N[C@@H](CC(N)=O)c1nnc(C)n1-2,79.2
10,CC1=C2C(=O)C3C(CC=C4CC(O)CCC43C)C2CCC12OC1CC(C)CNC1C2C (stereo unspecified) [Jervine],97.9
11,NC(Cn1oc(=O)[nH]c1=O)C(=O)O (stereo unspecified) [Quisqualic acid],100
